Experiment in all cases: Primary qHTS to identify gynecologic anti-cancer compounds using libraries of approved drugs and bioactive compounds (AID 1345084); further: nearly all actives have a fitted effect of over 55% in size
Holding throughout (conditions): Gynecologic cancer cell panel viability, ATPlite luminescence, 48 h; series mostly up to 57.5 µM
A general note: Quantitative high-throughput screening tests each substance at several concentrations.

In assay [1] the test system is PA-1. The gist of the method:
(§1)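 Five-concentration response, 48 h; readout is ATP-driven luciferase luminescence.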

Assay [2] has as its system Tov-21-G. The gist of the method: as §1
Assay [3] has as its system SKOV3. Put shortly: as §1
Assay [4] concerns Tov112D. Put shortly:
as §1

Records with an inconclusive call do not appear. Unmarked numbers belong to inactive results. Activity calls are given as the source filed them. The call rests on the fitted dose curve; in most records, active means well fitted cell-killing curve with a large enough effect; inconclusive means small, poorly fitted or top-dose-only effect, or effect the other way; inactive means flat fitted curve, though single readings scatter.
On the % scale 0 is the no-effect control and ±100 the full control effect; potency means the concentration at half of the fitted maximal effect.

Regarding `C=C(C)C(=O)O[C@H]1C[C@@](C)(O)C2(O)CCC(C)(/C=C3/OC(=O)C(COC)=C31)O2` (stereo partly drawn), the Potency in assay [1] and in assay [2] was 10 µM (active) in each case.

Consider `C=CC(=O)Nc1cccc(Nc2nc(Nc3ccc(OCCOC)cc3)ncc2F)c1`, for which the Potency in assay [1] was 10 µM (active); in assay [3], 2.82 µM (active); in assay [4], 4.47 µM (active).

Consider `O=C(c1ccccc1)c1c(O)cc(O)cc1O[C@@H]1O[C@H](CO)[C@@H](O)[C@H](O)[C@H]1O`, for which the Potency in assay [1] and in assay [4] was 11.2 µM (active) in each case. Also, the Potency entry in assay [3] was “inactive”.

Consider `COc1cc(-n2cnc3cc(-c4ccc(Cl)cc4)sc3c2=O)ccc1OCCN1CCCC1`, for which the Potency in assay [1] was 22.4 µM (active). Further, the Potency result in assay [2] is “inactive”.

With `O=C(Nc1ccc2[nH]nc(-c3ccncc3)c2c1)[C@@H]1CCN(CC(=O)N2CCN(c3ccc(-c4ncccn4)cc3)CC2)C1`, the Potency result in assay [1], in assay [3] and in assay [4] was “inactive” in each case.

With `O=C(NCCCNC(=O)c1ccc[nH]c1=O)c1cc(-c2ccccc2)on1`, in assay [1], the Potency was 8.91 µM (active). Also, the Potency result in assay [3] and in assay [4] was “inactive” each time.

Turning to `Cc1cc(-c2nc(-c3ccc(OC(F)(F)F)cc3)no2)nn1Cc1ccnc(N2CCN(C3CC3)CC2)c1`, the Potency entry in assay [1], in assay [2] and in assay [4] was “inactive” in each case.

On to `C=C[C@@]1(C)C=C2C(=O)C(O)=C3[C@](C)(C(=O)O)CC[C@@H]4C[C@]34[C@]2(O)C(=O)C1`, for which the Potency in assay [1] and in assay [2] was 11.2 µM (active) in each case.

As to `CN(C)Cc1ccc(-c2cnn3c(-c4cccc(NC(=O)c5cccc(C(F)(F)F)c5)c4)ccnc23)cc1`, the Potency result in assay [1], in assay [2] and in assay [4] was “inactive” throughout.

Take `O=C(Nc1cccc([N+](=O)[O-])c1)c1cccc(S(=O)(=O)N2CCCCCC2)c1`: the Potency result in assay [1], in assay [2] and in assay [4] was “inactive” throughout.

With `CCCn1ncc(CN2CCCC(C(=O)c3cccc(OC(C)C)c3)C2)c1C` (stereo not drawn), the Potency entry in assay [1], in assay [2] and in assay [4] was “inactive” throughout.

As to `COc1ccc2cc3c(NC(=O)c4ccco4)nn(C)c3nc2c1`, the Potency entry in assay [1], in assay [2] and in assay [4] was “inactive” throughout.

As for `Cc1csc2c(N[C@@H](C)CN3CCN(S(=O)(=O)c4ccc(Cl)c(Cl)c4)CC3)ncnc12`, the Potency result in assay [1], in assay [2] and in assay [4] was “inactive” in each case.

Consider `CC(=O)NCc1cccc(OC[C@@H](O)CNCCc2ccc(NS(=O)(=O)c3ccccc3)cc2)c1`, for which the Potency result in assay [1], in assay [2] and in assay [4] was “inactive” throughout.

As to `Cc1cc(CS(=O)(=O)c2ccccc2)cc(OCc2ccc(CN3CCCC3CO)cc2)c1` (stereo not drawn), the Potency result in assay [1], in assay [2] and in assay [4] was “inactive” each time.

As to `Nc1ncnc2c1nc(Cl)n2C1OC2COP(=O)(O)OC2C1O` (stereo not drawn), the Potency in assay [1] is 8.91 µM (active); in assay [2], 8.91 µM (active); in assay [4], 5.01 µM (active).

In the case of `CNc1nc(NCc2ccc(NS(C)(=O)=O)cc2Cl)cc(-c2ccccn2)n1`, the Potency result in assay [1] and in assay [2] was “inactive” throughout.

For the compound `C=CC(=O)N1CCCN(c2cc(NCCC(=O)O)nc(-c3ccccn3)n2)CC1`, the Potency result in assay [1], in assay [2] and in assay [4] was “inactive” throughout.

On to `O=C1C(Cc2ccc(O)cc2)N2C(=O)CCN(C(=O)NCc3ccccc3)C2CN1Cc1cccc2ccccc12` (stereo not drawn), for which the Potency in assay [3] was 20 µM (active); in assay [2], 7.94 µM (active).

`COC1CC(O[C@H]2CC[C@]3(C)C4CC[C@@]5(C)C(=O)[C@]4(CC[C@@H]3C2)CC[C@@H]5C2=CC(=O)OC2)OC(C)C1OC1OC(COC2OC(CO)C(O)C(O)C2O)C(O)C(O)C1O` (stereo partly drawn): the Potency in assay [1] is 3.16 µM (active); in assay [2], 2.24 µM (active); in assay [4], 1.12 µM (active).

In the case of `COc1cc2c(cc1NS(=O)(=O)c1ccc(Br)cc1C)n(C)c(=O)n2C`, the Potency result in assay [1], in assay [2] and in assay [4] was “inactive” in each case.

As for `O=C(CN1C2=NCCN2c2ccccc21)c1ccc(-c2ccccc2)cc1`, the Potency entry in assay [1] and in assay [4] was “inactive” throughout.

In the case of `COc1ccccc1-c1ccc(-c2cn(C(=O)N3CCCCC3Cc3ccccc3)nn2)cc1` (stereo not drawn), the Potency result in assay [3], in assay [2] and in assay [4] was “inactive” each time.

Turning to `C=C1C(=O)OC2/C=C(\C)CC3C=C(CC/C=C(\C)CCC12)C(=O)O3` (stereo not drawn), the Potency entry in assay [1] and in assay [4] was “inactive” each time.

Consider `Nc1nccc(-c2c(-c3ccc(F)cc3)ncn2C2CCCCC2)n1`, for which the Potency entry in assay [3] was “inactive”.

In the case of `Cc1nc2cc(C(=O)NCc3ccccn3)nn2c(C)c1Cc1cccc(Cl)c1`, the Potency result in assay [1], in assay [2] and in assay [4] was “inactive” each time.

With `COc1ccc(-c2ccccc2)cc1NS(=O)(=O)c1cc(Cl)cc(Cl)c1O`, in assay [3], the Potency result is “inactive”.

`C/C=C(/C)C(=O)OC1CC(C)(C)CC2C3=CCC4C5(C)CCC(O[C@@H]6O[C@H](C(=O)O)[C@@H](O)[C@H](O)[C@H]6O[C@@H]6O[C@H](CO)[C@H](O)[C@H](O[C@@H]7OC[C@H](O)[C@H](O)[C@H]7O[C@@H]7O[C@H](CO)[C@@H](O)[C@H](O)[C@H]7O)[C@H]6O)C(C)(C)C5CCC4(C)C3(C)C(O)C(O)C12CO` (stereo partly drawn): the activity change, negative = cytotoxicity in assay [3] was -5.71% [at 6.55 µM].

As for `CNCCC(c1cccs1)c1ccc(O)c2ccccc12` (stereo not drawn), the Potency result in assay [1], in assay [2] and in assay [4] was “inactive” each time.

Take `Cc1cc(OCCCS(C)(=O)=O)cc(C)c1-c1cccc(COc2ccc(C3=CC(=O)NS3=O)cc2)c1` (stereo not drawn): the Potency entry in assay [3], in assay [2] and in assay [4] was “inactive” in each case.

In the case of `CC(=O)O[C@H]1CC(C)(C)CC2[C@]13CO[C@@]21CCC2[C@@]4(C)CC[C@H](O[C@@H]5OC[C@H](O[C@@H]6O[C@H](CO)[C@@H](O)[C@H](O)[C@H]6O[C@@H]6OC[C@@H](O)[C@H](O)[C@H]6O)[C@H](O)[C@H]5O[C@@H]5O[C@H](CO)[C@@H](O)[C@H](O)[C@H]5O)[C@@](C)(CO)C4CC[C@@]2(C)[C@]1(C)C[C@H]3O` (stereo partly drawn), the activity change, negative = cytotoxicity in assay [3] was -11.7% [at 11.6 µM].

The values are drawn from PubChem BioAssay (NCATS).
